PubChem BioAssay AID485297 (National Center for Advancing Translational Sciences (NCATS), 2010)
Hit rate of the full screen: of about 320,000 compounds, about 9,100 (2.8%) were called active. About 3% were inconclusive and are not listed. Calls come from the whole dose curve; as a rule, active = well fitted activation curve with a large enough effect; inconclusive = small, poorly fitted or top-dose-only effect; inactive = no such curve, though single readings can be large or run the other way. Many of the other results were omitted from the sample, so actives are more common in it than they were.

Experiment: qHTS Assay for Rab9 Promoter Activators; note: nearly all actives have a fitted effect of over 60% in size; for activation, negative = inhibition: % of control where 0% means no effect
Details: Huh7 Rab9 promoter-luciferase reporter, luminescence, 24 h; series mostly up to 9.22 µM; activation, negative = inhibition: at the top concentration
Method in brief: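 Luciferase signal after 10 min detection reagent at ambient indicates Rab9 promoter upregulation; stably transfected Huh7 cells were treated 24 h with compound in DMSO at 37 °C, 5% CO2.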
Potency is the fitted concentration of half-maximal effect.

activation, negative = inhibition, inactive:
CCC(=O)c1cc(F)ccc1OCC(=O)Nc1ccc2c(c1)OCCO2 1.71%
O=C(Nc1ccccc1)c1ccccc1NC(=O)C(F)(F)F 28.5%
COC(=O)CNS(=O)(=O)c1ccc(OC)cc1 -1.55%
CCCc1cc(-c2nc(-c3ccc(C)cc3)cs2)ccn1 -0.323%
CCC(=O)N1CCCc2ccccc21 -0.452%
CCOc1ccc(NC(=O)CN(C)C(=O)CCSc2ccc(F)cc2)cc1OCC -5.95%
CN1CCN(C(=O)c2cnn(-c3ccccc3)c2NC(=O)c2ccc([N+](=O)[O-])cc2)CC1 -0.171%
CCCc1nc2ccccc2c(=O)n1/N=C/c1ccc(O)c(O)c1 -10.3%
CCN(C(=O)CSc1nc(N)cc(=O)[nH]1)C1CCS(=O)(=O)C1 (centres undefined) -1.42%
O=C(CC1SC(N2CCCC2)=NC1=O)Nc1ccc(C(=O)NCCc2ccc(F)cc2)cc1 (centres undefined) 0.532%
Cc1ccccc1CSCC(=O)NC(=O)NC(C)(C)C 7.27%
CC(=O)Oc1ccc(-c2nc3c(C)cccc3c(=O)o2)cc1 14.5%
COc1ccc(CCNC(=O)COC(=O)c2cc(=O)c3ccccc3o2)cc1 1.25%
CC(C)CN(Cc1c(O)ccc2c(=O)c(-c3ccccc3)coc12)CC(C)C 0.55%
Cc1ccccc1NC(=O)Cc1nc(COC(=O)c2ccc(C(F)(F)F)cc2)cs1 1.76%
COc1ccc(-c2noc(COc3ccc(Cl)c(C)c3)n2)cc1 2.26%
COc1cc(C(=O)OCC(=O)NC23CC4CC(CC(C4)C2)C3)cc(OC)c1OC -5.87%
Cn1c(SCC(=O)Nc2ccc(N3CCOCC3)cc2)nnc1C(F)(F)F 1.61%
Cc1csc(=O)n1CCC(=O)OCC(=O)NNC(=O)c1ccc(Br)cc1 1.83%
Cc1occc1-c1nnc(SCC(=O)NC2CCCCC2)o1 -0.222%
CC(=O)Nc1ccc(S(=O)(=O)Nc2cccc(NC(=O)C(C)(C)C)c2)cc1 -4.58%
O=C(c1ccc(F)cc1)N1CCCC(c2nc(-c3cccs3)no2)C1 (centres undefined) 1.08%
Cc1ccc(S(=O)(=O)N(C)C)cc1NC(=O)c1ccc(-n2cncn2)c([N+](=O)[O-])c1 -2.73%

Potency, active:
CCCCOC(=O)c1[nH]c(C)c(C(=O)OC)c1C 2.82 µM
Nc1c(C(=O)Nc2ccc3c(c2)OCCO3)nnn1Cc1ccccc1 1.26 µM
COc1ccc2nc(NC(=O)NC3CCCCC3)sc2c1 2 µM
COC(=O)c1ccc(NC(=O)c2ccco2)cc1 2.82 µM
O=C(/C=C/c1ccc(N2CCOCC2)cc1)c1ccccc1 4.47 µM
CSc1ccccc1OCc1cc(C(=O)N2C[C@H]3CC[C@H]2C3)no1 2.82 µM
